Experimental data as given in ChEMBL document CHEMBL1157539, “Thousands of chemical starting points for antimalarial lead identification” (Nature, 2010).

What follows are molecules tested on HepG2 (assay: GSK_TCMDC: Percent inhibition of human HepG2 cell line. Test compounds present at 10uM.).
Type: functional

Structure (SMILES) | Inhibition [%]
O=C(Nc1cccc(C(F)(F)F)c1)NC1CCN(c2ccnc3cc(Cl)ccc23)C1.O=C(O)C(F)(F)F (stereo not given) | 18
COc1ccc2nccc([C@@H](O)CN3CCC(NCc4cnc5c(c4)NC(=O)CS5)CC3)c2c1.O=C(O)C(=O)O | 0
O=C(NCC1CCN(Cc2cccc(C(F)(F)F)c2)C1)c1cc(-c2cccc(Cl)c2)cs1.O=C(O)C(F)(F)F (stereo not given) | 15
COc1ccc(CN(C)Cc2ccc(NC(=O)c3cccc4c(=O)c5cccc(C)c5[nH]c34)cc2)cc1OC | 7
Cc1cc(N(C)C2CCN(C)C2)nc(Nc2ccc(Cl)cc2)n1 (stereo not given) | 8
CCOc1cc(Br)c(C(C)NC(=O)c2cccc(OC)c2)cc1OCC (stereo not given) | 0
N#Cc1ccc(CN2CCC(Oc3ccc(NC(=O)c4ccccc4)cc3Cl)CC2)cc1.O=C(O)C(F)(F)F | 21
CCOC(=O)C1=C(C)N=c2sc(=Cc3cc(Cl)ccc3O)c(=O)n2C1c1ccc2c(c1)OCO2 (stereo not given) | 0
Cc1cnc(C(=O)Nc2cccc(-c3cccc(-c4nc5cccc(C)c5[nH]4)c3)c2)cn1 | 15
CC(C)c1ccc(N(CC(=O)N/N=C/c2ccc(C(F)(F)F)cc2)S(=O)(=O)c2ccc(C(F)(F)F)cc2)cc1 | 2
COc1ccc2nc(C)cc(Nc3ccc(Cl)cc3)c2c1 | 10
O=C(NCc1cccc(F)c1)Nc1ccc(-c2cccc(-c3nc4ccccc4[nH]3)c2)cc1 | 14
CN1CCC(NCc2ccc(-c3cccc(S(=O)(=O)NCCc4ccccn4)c3)cc2)CC1.O=C(O)C(F)(F)F | 42
Cl.NC1=NC(CCc2ccccc2)N(c2ccc(Cl)cc2)C(N)=N1 (stereo not given) | 2
N#CN1CC[C@@H](NS(=O)(=O)Cc2ccc(Cl)c(Cl)c2)C1 | 13
CO/C(=C\C=C\c1cc2cc(Cl)c(Cl)cc2[nH]1)C(=O)NC1CCN(CCOc2ccccc2)CC1 | 35
Cc1[nH]c(C)c(-c2ccc(OCc3cc(C(F)(F)F)cc(C(F)(F)F)c3)nc2)c(=O)c1Br | 28
O=[N+]([O-])c1cccc(-c2nc(-c3ccc(Br)cc3)[nH]c2-c2ccc(Br)cc2)c1 | 6
CC(C)CNC(=O)CN1C(=O)C(c2ccccc2)(c2ccccc2)N=C1N | 15
CCOC(=O)C(C(C)=O)C(c1ccccc1)C(C(C)=O)C(=O)OCC (stereo not given) | 6

Structure (SMILES) | Inhibition [%]
Cc1cc(=NN=Cc2ccccc2Cl)c2cccc(C)c2[nH]1 | 10
O=C(/C=C/c1ccc(Cl)c(Cl)c1)NCCCCCN1CCC(NC(=O)Nc2ccc3c(c2)OCO3)CC1 | 12
CCCNc1ccc(-c2cc(C(N)=O)c3[nH]cc(C4CCN(S(=O)(=O)CC)CC4)c3c2)cn1.O=C(O)C(F)(F)F | 6
O=C(C=Cc1ccc(Cl)c(Cl)c1)NCCCCCN1CCCC(CCCNC(=O)C2CC2c2ccccc2)C1 (stereo not given) | 48
CCCCCN1C(=O)N(c2ccc(Cl)c(Cl)c2)C(N(O)C(=O)Nc2ccc(Cl)c(Cl)c2)C1(C)C (stereo not given) | 0
CCN(CC)/C(=N/C(=N)Nc1ccc(Cl)cc1)NCCCCCCCCN/C(=N\C(=N)Nc1ccc(Cl)cc1)N(CC)CC | 10
COc1ccc2nccc([C@@H](O)CN3CCC(NCCOc4cccc(C(F)(F)F)c4Cl)CC3)c2c1.O=C(O)C(=O)O | 13
Cc1ccc2[nH]c(-c3cc(-c4ccc(CO)cc4)cnc3N)nc2c1.O=C(O)C(F)(F)F | 52
CN1CCC(Oc2ccc(CN3CC[C@H](NC(=O)c4ccc(Cl)c(Cl)c4)C3)cc2Cl)C1.O=C(O)C(F)(F)F (stereo not given in full) | 68
O=C(Nc1cccc(-c2ccc(-c3nc4ccccc4[nH]3)cc2)c1)Nc1ccc(F)c(F)c1F | 45
CN1CCN(CC(=O)Nc2cccc(-c3ccc(-c4nc5cc(F)ccc5[nH]4)s3)c2)CC1 | 71
COc1ccc(-c2ccc(NC(=O)c3ccc(C#N)cc3)cc2)cc1CN1CCCC1.O=C(O)C(F)(F)F | 40
Cc1cc(-c2ccc3occ(CCN)c3c2)cnc1N | 0
COc1ccc(Br)cc1/C=C/C(=O)Nc1ccc(C2CCCN(C)C2)cc1.O=CO (stereo not given) | 18
Cc1ccc(Nc2nnc(SCC(=O)Nc3ccc(CN4CCCC4)cc3)s2)cc1 | 4
CCn1ncc2c(NC3CCOCC3)c(CNC(=O)c3ccnn3C)c(C)nc21 | 0
COC(=O)c1cc(C(O)CNC(C)CCc2cccc(F)c2)ccc1O.Cl (stereo not given) | 38
CC(C)COc1ccc(Cl)cc1Cc1nc(-c2nc3ccc(CN4CCN(C)CC4)cc3[nH]2)co1.Cl | 5
CCCCCCOc1ccc(C(=O)NCCCC2CCCN(CCCCCNC(=O)C=Cc3ccc(Cl)c(Cl)c3)C2)cc1 (stereo not given) | 20
N#Cc1cncc(-c2nc3c(N4CCN(c5cnccn5)CC4)cccc3n2CCNCc2ccccc2)c1.O=C(O)C(F)(F)F | 0
